SMILES strings stand for the structures. Compounds without any hit were thinned out: in the full panel of roughly 83,000, 20% have a hit.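 Plates (96-well) were seeded with cells, treated with compound at one concentration, and incubated for 48 hours before percent growth was determined.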 Values without a mark were called inactive. Calls of active or inactive are those of the source. The calls were made as follows: active = growth percent below 10; inactive = the rest.

Among the test systems are SR leukemia; RPMI-8226 leukemia; OVCAR-8 ovarian; OVCAR-5 ovarian; OVCAR-4 ovarian; SK-OV-3 ovarian; IGROV1 ovarian; OVCAR-3 ovarian; HS 578T breast; NCI/ADR-RES ovarian.
Test in all cases: NCI-60 one-dose screen, 48 h (100 = growth as untreated, 0 = no growth, -100 = all killed)
Holding throughout (conditions): 10 µM unless noted

`O=C(O)c1cccc2cccc(-c3c4ccc(=O)c(O)c-4oc4c(O)c(O)ccc34)c12`: the growth in the test on SR leukemia was 83.6%; with RPMI-8226 leukemia it was 123%; with OVCAR-8 ovarian it was 100%; with OVCAR-5 ovarian it was 97.5%; in the test on OVCAR-4 ovarian, 97.4%; with SK-OV-3 ovarian it was 90.1%. The growth with IGROV1 ovarian was 101%; in the test with OVCAR-3 ovarian, 93.5%; with HS 578T breast, 99.5%; in the test on NCI/ADR-RES ovarian it was 96.7%.

Consider `OC(c1cc2ccc(C(F)(F)F)cc2c2cc(C(F)(F)F)ccc12)C1CCCCN1` (stereo not given), for which the growth was -84.7% (active) in the test with SR leukemia; -54.5% (active) with RPMI-8226 leukemia; -63.8% (active) in the test on OVCAR-8 ovarian; -99% (active) in the test with OVCAR-5 ovarian; -100% (active) with OVCAR-4 ovarian; -100% (active) in the test with SK-OV-3 ovarian. Further, the growth was -83.9% (active) in the test with IGROV1 ovarian, -100% (active) in the test on OVCAR-3 ovarian, -44.2% (active) in the test on HS 578T breast and -84.6% (active) in the test with NCI/ADR-RES ovarian.

In the case of `CCOC(=O)c1cc(CC)sc1NC(=O)CC(C)=O`, the growth in the test on SR leukemia is 35.1%; with RPMI-8226 leukemia, 37.4%; with OVCAR-8 ovarian it was 43%; with OVCAR-5 ovarian it was 96.7%; in the test with OVCAR-4 ovarian, 43.3%; in the test on SK-OV-3 ovarian it was 84.6%. Also, the growth in the test with IGROV1 ovarian is 59.7%; in the test with OVCAR-3 ovarian, 65.3%; in the test with HS 578T breast it was 49.9%; with NCI/ADR-RES ovarian it was 40%.

As to `Oc1c(C(Nc2ccccc2)c2ccccc2)ccc2cccnc12` (stereo not given), the growth in the test with SR leukemia was 27.3%; in the test on RPMI-8226 leukemia, 37.3%; in the test with OVCAR-8 ovarian, 19.8%; with OVCAR-5 ovarian, 59.5%; in the test with OVCAR-4 ovarian, 33.2%; in the test with SK-OV-3 ovarian, 40.5%. Moreover, the growth with IGROV1 ovarian was 41.3%; with OVCAR-3 ovarian, 24.3%; with HS 578T breast, 70.4%; in the test on NCI/ADR-RES ovarian, 16.8%.

Turning to `CN(C)c1ccc(/C=C/c2sc3ccc4ccccc4c3[n+]2C)cc1`, the growth with SR leukemia is -30.7% (active); with RPMI-8226 leukemia it was -26.6% (active); in the test on OVCAR-8 ovarian it was -31.1% (active); in the test with OVCAR-5 ovarian it was -27.3% (active); in the test on OVCAR-4 ovarian it was -19.9% (active); with SK-OV-3 ovarian it was -23.7% (active). Moreover, the growth with IGROV1 ovarian is -11.2% (active); in the test on OVCAR-3 ovarian, -63% (active); with HS 578T breast, -29.1% (active); in the test on NCI/ADR-RES ovarian it was 34%.

As to `Cc1onc(-c2ccccc2)c1C(=O)N/N=C/c1cc(Cl)cc(Cl)c1O`, the growth in the test with SR leukemia was 18.5%; with RPMI-8226 leukemia it was 39.6%; in the test with OVCAR-8 ovarian, 31.1%; in the test on OVCAR-5 ovarian, 58.1%; in the test with OVCAR-4 ovarian, 32.1%; in the test with SK-OV-3 ovarian, 47.6%. The growth in the test on IGROV1 ovarian was 23.2%; with OVCAR-3 ovarian, 25.2%; in the test with HS 578T breast, 80%; with NCI/ADR-RES ovarian it was 17.1%.

Turning to `CCOc1ccc(Nc2nc3c(s2)C(=O)c2ccccc2C3=O)cc1`, the growth in the test on SR leukemia was 46.6%; in the test with RPMI-8226 leukemia, 51%; with OVCAR-8 ovarian, 68.4%; in the test with OVCAR-5 ovarian it was 112%; in the test with OVCAR-4 ovarian, 65.5%; with SK-OV-3 ovarian, 103%. Further, the growth was 82.2% with IGROV1 ovarian, 53.9% in the test with OVCAR-3 ovarian, 96.8% with HS 578T breast and 75.2% with NCI/ADR-RES ovarian.

In the case of `CCN(CC)CCNC(Cc1ccccc1)c1ccc(OCc2ccccc2)cc1` (stereo not given), the growth was 24.7% with SR leukemia; 34.8% with RPMI-8226 leukemia; 79.7% with OVCAR-8 ovarian; 56.2% with OVCAR-5 ovarian; 66.7% in the test with OVCAR-4 ovarian; 83.1% with SK-OV-3 ovarian. Besides, the growth with IGROV1 ovarian is 57.7%; with OVCAR-3 ovarian, 95.4%; in the test with HS 578T breast, 70.8%; in the test on NCI/ADR-RES ovarian, 76.1%.

Regarding `CCCN(CCC)C(=O)c1ccc(C)cc1`, the growth in the test with SR leukemia is 95%; with RPMI-8226 leukemia it was 93.3%; in the test on OVCAR-8 ovarian, 103%; in the test on OVCAR-5 ovarian it was 95.3%; in the test with OVCAR-4 ovarian, 110%; in the test on SK-OV-3 ovarian it was 94.9%. In addition, the growth is 106% with IGROV1 ovarian, 109% in the test with OVCAR-3 ovarian, 84.1% in the test with HS 578T breast and 100% in the test with NCI/ADR-RES ovarian.

Regarding `COC(=O)[C@]1(C)CCC[C@]2(C)c3ccc(C(C)C)cc3C(=O)[C@@H](Br)[C@@H]12`, the growth was 65.6% with SR leukemia; 81.1% in the test on RPMI-8226 leukemia; 77.9% with OVCAR-8 ovarian; 113% in the test on OVCAR-5 ovarian; 82.3% in the test on OVCAR-4 ovarian; 96.9% in the test with SK-OV-3 ovarian. Also, the growth in the test on IGROV1 ovarian was 111%; in the test on OVCAR-3 ovarian, 95.4%; in the test on HS 578T breast, 98%; in the test on NCI/ADR-RES ovarian, 96.7%.

As for `C[n+]1ccccc1C[n+]1ccccc1`, the growth in the test with SR leukemia is 88.6%; in the test with RPMI-8226 leukemia it was 108%; with OVCAR-8 ovarian it was 95.9%; in the test with OVCAR-5 ovarian it was 113%; in the test on OVCAR-4 ovarian it was 113%; in the test with SK-OV-3 ovarian, 109%. Further, the growth is 130% with IGROV1 ovarian, 123% in the test with OVCAR-3 ovarian, 121% with HS 578T breast and 113% in the test with NCI/ADR-RES ovarian.

Turning to `CCOC(=O)C1(C)CCCC1N` (stereo not given), the growth in the test with SR leukemia is 90.1%; in the test with RPMI-8226 leukemia, 109%; in the test with OVCAR-8 ovarian it was 106%; in the test with OVCAR-5 ovarian, 106%; in the test on OVCAR-4 ovarian, 99.2%; in the test with SK-OV-3 ovarian, 131%. The growth in the test with IGROV1 ovarian was 104%; in the test with OVCAR-3 ovarian, 104%; in the test with HS 578T breast, 98.5%; in the test with NCI/ADR-RES ovarian it was 116%.

On to `Cc1ccccc1NC(=O)Cc1csc2[n+]1C(=O)/C(=C/c1ccc([N+](=O)[O-])cc1)S2`, for which the growth was 79.7% with SR leukemia; 91.2% in the test on RPMI-8226 leukemia; 97.9% in the test with OVCAR-8 ovarian; 98.4% in the test with OVCAR-5 ovarian; 83.6% in the test on OVCAR-4 ovarian; 90.1% in the test on SK-OV-3 ovarian. The growth in the test with IGROV1 ovarian is 103%; in the test on OVCAR-3 ovarian, 97.8%; with HS 578T breast, 98.6%; with NCI/ADR-RES ovarian it was 100%.

Regarding `Clc1ccccc1C(c1ccccc1)(c1ccccc1)n1ccnc1`, the growth in the test with SR leukemia is 19.2%; in the test on RPMI-8226 leukemia, 18.7%; with OVCAR-8 ovarian, 29.1%; in the test with OVCAR-5 ovarian, 57.8%; in the test with OVCAR-4 ovarian it was 33.2%; in the test with SK-OV-3 ovarian, 69.3%. Moreover, the growth in the test with IGROV1 ovarian is 55.5%; with OVCAR-3 ovarian, 29.3%; in the test on HS 578T breast, 58.2%; in the test with NCI/ADR-RES ovarian, 33.1%.

For `COc1ccc(C(Cn2ccnc2)Sc2ccc(Cl)c(Cl)c2)cc1` (stereo not given), the growth was 97.4% in the test on SR leukemia; 50.7% in the test on RPMI-8226 leukemia; 91% with OVCAR-8 ovarian; 91.3% in the test on OVCAR-5 ovarian; 79.6% with OVCAR-4 ovarian; 86.4% with SK-OV-3 ovarian. Moreover, the growth is 59.3% in the test on IGROV1 ovarian, 89.7% in the test on OVCAR-3 ovarian, 112% with HS 578T breast and 69.1% with NCI/ADR-RES ovarian.

For the origin of these results see PubChem BioAssay (NCI).
